Sampled rows, rich in hits. Any-hit rate of the full collection: about 4.2%.
TRPV1 ag: agonists of human vanilloid receptor 1 (TRPV1) | TRPV1-expressing cells, Fluo-8 calcium influx, agonist mode | activation, % at 8.33 µM | hit rate 0.19% among 320,000; in the data active = activation above about 80%; inconclusive = between about 30% and that limit
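Fluo-8 calcium influx in TRPV1-expressing cells, kinetic read (ex 480/em 520 nm). Compound added and read 3 min for agonist activity, followed by capsaicin at EC20 final and 2 min further read for enhancement.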
D1 potentiator: human D1 dopamine receptor positive modulation; P21728; HEK293 TREx D1 cells, calcium flux, dopamine EC20 potentiation; potentiation, % at 10 µM; hit rate 0.036% among 360,000; in the data active = potentiation above about 30%
Target sequence (P21728 whole entry, looked up): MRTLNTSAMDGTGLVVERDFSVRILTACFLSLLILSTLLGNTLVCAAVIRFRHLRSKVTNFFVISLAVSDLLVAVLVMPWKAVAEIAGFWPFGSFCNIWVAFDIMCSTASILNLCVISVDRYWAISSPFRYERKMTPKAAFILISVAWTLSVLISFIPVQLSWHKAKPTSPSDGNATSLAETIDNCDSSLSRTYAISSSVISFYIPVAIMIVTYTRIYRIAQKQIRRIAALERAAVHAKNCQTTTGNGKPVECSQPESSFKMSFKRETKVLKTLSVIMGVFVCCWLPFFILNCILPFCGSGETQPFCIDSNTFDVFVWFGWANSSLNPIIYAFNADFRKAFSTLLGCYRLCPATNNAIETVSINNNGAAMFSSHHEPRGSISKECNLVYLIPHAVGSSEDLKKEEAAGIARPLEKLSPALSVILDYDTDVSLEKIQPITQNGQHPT
TRPV1 PAM: potentiators of human vanilloid receptor 1 (TRPV1) | Q8NER1 | TRPV1-expressing cells, Fluo-8 calcium influx, capsaicin EC20 potentiation | potentiation, % at 8.33 µM | hit rate 0.02% among 320,000 | AID 540277; in the data active = potentiation above about 80%; inconclusive = between about 30% and that limit
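Fluo-8 calcium influx in TRPV1-expressing cells, kinetic read (ex 480/em 520 nm). Compound added and read 3 min for agonist activity, followed by capsaicin at EC20 final and 2 min further read for enhancement.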
D1 antagonist: human D1 dopamine receptor antagonism; P21728; AID 504652; activity change, negative = inhibition, % at 10 µM; hit rate 3.2% among 360,000; HEK293 TREx D1 cells, calcium flux, dopamine EC80; hits give low values; in the data active = activity change below about -30%
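Tetracycline-induced HEK293 Trex D1 cells, force-coupled to calcium, dye-loaded; compounds added and read 180 s, then EC80 dopamine added and calcium flux tracked kinetically another 180 s.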
D1 agonist: activates the human D1 dopamine receptor; HEK293 T-REx D1 cells, calcium flux, agonist mode; activation, % at 2 µM; hit rate 1% among 360,000; AID 504660; in the data active = activation above about 30%
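Agonism was scored from calcium flux recorded over 180 s (1 read/s) after pintool compound addition, following a 10-cycle baseline. Cells were inducible force-coupled HEK293 TREx D1, plated overnight at 30 C and loaded with no-wash calcium dye.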
Large screens that a line does not name were inactive; ! = a repeat was not active.

CCc1cccc(N2C(=O)CSC23C(=O)Nc2ccccc23)c1 (stereo not given)	none (no result: TRPV1 ag, TRPV1 PAM)
CCOC(=O)C1(Cc2ccc(Cl)cc2)CCN(C(C)Cc2ccc(O)c(OC)c2)CC1 (stereo not given)	D1 antagonist -37.4
Cc1ccc(NC(=O)Cn2nc([N+](=O)[O-])c(Br)c2C)cc1C	D1 antagonist -33
Cc1noc(C)c1C(=O)Nc1nc(-c2cc(F)ccc2F)cs1	D1 antagonist -32
CCOc1ccc2nc(N3CCN(C(=O)CS(=O)(=O)c4ccc(F)cc4)CC3)sc2c1	none (no result: TRPV1 ag, TRPV1 PAM, D1 antagonist)
CCOc1ccc(CCNC(=O)c2cc3c(=O)n(C)c4ccccc4c3n2C)cc1OCC	none (no result: TRPV1 ag, TRPV1 PAM)
O=c1oc2ccccc2c(Nc2ccc(F)cc2)c1[N+](=O)[O-]	TRPV1 PAM inconclusive
CCc1ccc(NC(=O)c2cnc(N3CCN(c4ccccn4)CC3)c3ccccc23)cc1	D1 antagonist -40
Cc1nn(C)c2c1c(C(F)(F)F)cc(=O)n2C(C)C(=O)NCCC(C)C (stereo not given)	none (no result: TRPV1 ag, TRPV1 PAM)
COc1ccc(OC)c(NC(=O)NCCN2CCN(c3ccccc3)CC2)c1	D1 antagonist -54
O=C(Nc1ccccc1)C1=C[C@@H](c2coc3ccccc3c2=O)C[C@@H](OCc2ccc(CO)cc2)O1	D1 antagonist -36.6
CCOC(=O)C1=C(O)c2ccccc2C(=O)/C1=C\c1ccc(C)cc1	TRPV1 PAM inconclusive, D1 agonist 34
COc1ccccc1N1CCN(C(=O)c2cc(C)oc2C)CC1	none
COc1cc(Nc2cc(C)nc3ncnn23)cc(OC)c1OC	D1 antagonist -31
Cc1cc2[nH]c(=O)c(=O)[nH]c2cc1S(=O)(=O)N1CCN(c2cccc(C(F)(F)F)c2)CC1	D1 antagonist -62!
O=C(NC1CCN(C(=O)NC2CCCCC2)CC1)c1ccco1	none
Cc1ccc(C)c(N2CCN(c3nc4ccccc4c(=O)n3-c3ccc(Cl)cc3)CC2)c1	D1 antagonist -56 (no result: TRPV1 ag, TRPV1 PAM)
COC(=O)C1Cc2c([nH]c3ccccc23)C2(CCN(Cc3ccccc3)CC2)N1 (stereo not given)	D1 antagonist -39, D1 agonist 58
O=C(c1ccccc1)N1CCN(CC#Cc2ccccc2)CC1	none
Cc1cccc(N2CCN(C(=O)C3CCN(C(=O)c4cc5sccc5n4C)CC3)CC2C)c1 (stereo not given)	none (no result: TRPV1 ag, TRPV1 PAM)
Cc1ccc(-c2nc3scc(CCNS(=O)(=O)c4c(C)noc4C)n3n2)cc1	D1 agonist 32 (no result: TRPV1 ag, TRPV1 PAM, D1 antagonist)
CN1/C(=C\C(=O)COC(=O)Cn2nnc(-c3ccccc3)n2)C(C)(C)c2ccccc21	D1 antagonist -35
CCOC(=O)N1CCN(CC(O)COc2ccccc2C(C)C)CC1 (stereo not given)	none
O=[N+]([O-])c1ccccc1/C=C/CN1CCCCC1CO (stereo not given)	D1 antagonist -34
COc1ccc(C2CC(c3cccc(C)c3)n3nc(N)nc3N2)cc1 (stereo not given)	D1 antagonist -31
COc1cccc(Nc2ccc(-n3ccnc3)nn2)c1	TRPV1 PAM inconclusive, D1 antagonist -66
CCOc1cc(S(=O)(=O)n2ccc(C)n2)ccc1Br	D1 antagonist -37
CC(C)c1ccccc1Oc1c(C(F)(F)F)oc2c(CN3CCN(C)CC3)c(O)ccc2c1=O	D1 antagonist -32.7 (no result: TRPV1 ag, TRPV1 PAM)
O=C1c2ccccc2S(=O)(=O)N1CC1CC(c2ccccc2)=NO1 (stereo not given)	D1 antagonist -34
Cc1ccc(OCCCc2c(C)n[nH]c2C)cc1	none
COCCn1nnnc1C(c1cccc(C(F)(F)F)c1)N1CCOCC1 (stereo not given)	D1 antagonist -42
Cc1ccsc1/C=N/NC(=O)c1ccc2ccccc2c1	D1 antagonist -49
COc1ccc(N(CC(=O)NC2CCCCC2)C(=O)CCC(=O)Nc2nc(C)cs2)cc1	none
CC(=O)NC(c1ccco1)c1cc(Br)c2cccnc2c1O (stereo not given)	none (no result: TRPV1 ag, TRPV1 PAM)
CCCCCCCCOC(=O)c1ccc(N)cc1	none
CC1CCCN(C(=O)Cn2c(=O)n(CC3CCC(C(=O)NC(C)C)CC3)c(=O)c3sccc32)C1 (stereo not given)	none (no result: TRPV1 ag, TRPV1 PAM)
O=C(Cc1ccc(-c2ccccc2)cc1)NCCN1CCOCC1	none
CCCCn1cc(S(=O)(=O)c2ccc(C)cc2)c(=O)c2cc(F)c(N3CCCCC3)cc21	D1 agonist 71 (no result: TRPV1 ag, TRPV1 PAM)
O=C(OCC(=O)N1CCN(C(=O)c2ccco2)CC1)c1ccc(S(=O)(=O)N2CCCCC2)cc1	D1 antagonist -57.5
Nc1ncc(S(=O)(=O)NCc2ccccc2F)cn1	none (no result: TRPV1 ag, TRPV1 PAM)
Cc1ccc(S(=O)(=O)CC(=O)N2CCN(c3nc4c(F)cccc4s3)CC2)cc1	D1 agonist 56 (no result: TRPV1 ag, TRPV1 PAM, D1 antagonist)
COc1cccc(C2C(C(=O)Nc3ccc(Cl)cc3)=C(C)Nc3c(C(=O)Nc4ccccc4)cnn32)c1OC (stereo not given)	none (no result: TRPV1 ag, TRPV1 PAM)
O=C(NCCNc1ccc([N+](=O)[O-])cc1C(F)(F)F)c1ccccc1	TRPV1 ag inconclusive, D1 antagonist -31
S=C(Nc1cc(Cl)cc(Cl)c1)NC1CCN(Cc2ccccc2)CC1	none
CCC(Oc1ccccc1F)C(=O)N1CCC(c2nc3ccccc3s2)CC1 (stereo not given)	D1 agonist 36 (no result: TRPV1 ag, TRPV1 PAM)
O=C(c1cccc(F)c1)N1CCCN(C(=O)c2cccc(F)c2)CC1	D1 antagonist -81
COc1ccc(-c2noc(-c3ccc(N4CCCC4)c([N+](=O)[O-])c3)n2)cc1OC	D1 antagonist -38.1 (no result: TRPV1 ag, TRPV1 PAM)
CCOC(=O)C1CCCN(C(=O)COc2ccccc2F)C1 (stereo not given)	D1 antagonist -64
O=C(NCCSCc1ccccc1)c1ccc(F)cc1	TRPV1 ag 81
CN1CCc2c(sc3c2C(=O)NC(c2ccccc2)N3)C1 (stereo not given)	none
Cc1ccc2occ(-c3cc(-c4ccccc4)nc4c3COc3ccccc3-4)c(=O)c2c1	none (no result: TRPV1 ag, TRPV1 PAM)
Cc1cccc(C(=O)Nc2c3c(nn2C(C)(C)C)CS(=O)(=O)C3)c1	none
COc1ccc(C2C(C(=O)c3ccco3)=C(O)C(=O)N2c2nnc(C)s2)cc1 (stereo not given)	none
C#CCOCCOCCOCCNc1nc(N2CCN(C(=O)CCCCCCCCCCNC(=O)[C@H]([C@@H](C)CC)n3cc(CCCCCN)nn3)CC2)nc(N2CCN(C(=O)CCCCCCCCCCNC(=O)[C@@H]([C@H](C)CC)n3cc(CCCCCN)nn3)CC2)n1	TRPV1 PAM inconclusive
COc1ccc(N(CC(=O)NCc2ccc(C)cc2)S(=O)(=O)c2c(C)[nH]c(=O)[nH]c2=O)cc1	D1 antagonist -35!
C/C=C(\C)C(=O)Nc1cccc(C2=NOC3(C2)C[C@H](C(N)=O)N(C(=O)c2cc([N+](=O)[O-])cc([N+](=O)[O-])c2)C3)c1 (stereo not given in full)	D1 antagonist -64.4
CCN(CC)c1ccc2cc(S(=O)(=O)c3ccc(C)cc3)c(=O)oc2c1	TRPV1 ag inconclusive, D1 agonist 119.6
CCNC(=S)/N=C(/Nc1ccc(OC)cc1)Nc1nc(C)cc(C)n1	none
CC(C)(C)c1ccc(NC(=O)c2ccsc2)cc1	TRPV1 ag 83.1, D1 antagonist -31.2
O=c1c2ccccc2c(-c2ccccc2)nn1-c1cc(Cl)ccc1[N+](=O)[O-]	none
COc1cccc(N2CCN(C(=O)c3cc4c(=O)n(Cc5ccco5)ccc4nc3C)CC2)c1	none (no result: TRPV1 ag, TRPV1 PAM)
COc1ccc(-c2cc(C(F)(F)F)nc(SCC(=O)Nc3cc(C)on3)n2)cc1	none
